NCOA3 inh = human NCOA3 inhibition; inhibition, % at 3.6 µM; HEK293 GAL4-SRC3 luciferase reporter, luminescence; actives 0.17% (n = 360,000); Q9Y6Q9;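 active means inhibition above a per-campaign cutoff, the mean of all compounds plus 3 SD, cut at about 60% in these data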;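 further: 0% = DMSO-treated cells and 100% = gossypol-treated cells at 36 µM; higher means less SRC3-driven luciferase light from the GAL4 reporter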
NR5A2 inv ag = inverse agonists of human LRH-1 (NR5A2); HEK293T StAR-luciferase reporter, LRH-1 transfected, 24 h; actives 0.13% (n = 360,000); O00482; inhibition, % at 3.6 µM;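 active means inhibition above the mean inhibition of all tested compounds plus 3 SD, cut at about 73% in these data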;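 further: 0% = DMSO wells and 100% = reporter-only cells lacking LRH-1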
COUP-TFII inh = inhibitors of human COUP-TFII (NR2F2); HEK293T NGFI-A luciferase reporter, luminescence; AID 686940; P24468; inhibition, % at 8.6 µM; actives 0.7% (n = 370,000);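 active means inhibition above a per-plate cutoff, mean inhibition of test wells between control levels plus 3 SD, cut at about 38% in these data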;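 further: cells cotransfected with COUP-TFII expression vector driving the NGFI-A reporter; 0% = median of COUP-TF2 test wells and 100% = reporter-only cells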
NCOA2 inhibitor = human SRC2 (NCOA2) inhibition; HEK293 GAL4-SRC2 luciferase reporter, luminescence; actives 0.17% (n = 370,000); AID 651957; inhibition, % at 9 µM; Q15596;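 active means inhibition above the mean inhibition of all tested compounds plus 3 SD, set per campaign, cut at about 52% in these data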;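 further: 0% = DMSO treated cells and 100% = cells given Gossypol at 36 µM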
Efflux pump inh = inhibitors of Candida antifungal efflux pumps expressed in yeast; AID 485275; inhibition, % at 10 µM; S. cerevisiae Candida pump triplex, Nile Red efflux; actives 0.44% (n = 330,000);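 active means plate passing quality check with inhibition over a set limit, or well fluorescence over plate mean plus 4 SD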;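 further: Nile Red retained in pooled yeast measured as flow cytometry median fluorescence; 0% = buffer negative control and 100% = Enniatin B positive control; higher means more Nile Red kept so more efflux inhibition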
SRC1 inh = human NCOA1 inhibition; HEK293 GAL4-SRC1 luciferase reporter, luminescence; inhibition, % at 3.6 µM; actives 0.12% (n = 360,000); AID 588354;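 active means inhibition above the campaign mean plus 3 SD, with each screening campaign given its own cutoff, cut at about 60% in these data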;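 further: 0% = DMSO treated cells and 100% = gossypol at 36 µM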
Gal4-VP16 ctr = VP16 inhibition counter-screen for COUP-TFII; shares compounds with COUP-TFII inh; HEK293 Gal4-VP16 luciferase reporter, luminescence; inhibition, % at 8.5 µM; actives 25% (n = 2,500); in the data active means inhibition above about 13%
NR2F2 inh conf = confirmation of human COUP-TFII (NR2F2) inhibitors. shares compounds with COUP-TFII inh. HEK293 NGFI-A luciferase reporter, luminescence. inhibition, % at 8.5 µM. actives 45% (n = 2,500);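 active means mean inhibition over three repeats above a set limit taken from the earlier primary screen, cut at about 38% in these data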;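 further: 100% = cells given the luciferase reporter alone without the COUP-TF2 vector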
The depositor's hits bear a star; . = not tested or not shown. In the library only some 1.2% were active in any assay of this set; here they are far more common.

SMILES	NCOA3 inh	NR5A2 inv ag	COUP-TFII inh	NCOA2 inhibitor	Efflux pump inh	SRC1 inh	Gal4-VP16 ctr	NR2F2 inh conf
Cc1ccc(C(=O)Sc2cccccc2=O)cc1	75*	61	49*	94*	0	1	89*	92*
Cc1ccc2nc(-c3cc(-c4ccccc4)no3)cn2c1	-10	-134	-23	-32	0	-54	.	.
CC(=O)c1ccc(N2CCN(C(=S)Nc3ccc(Oc4ccccc4)cc3)CC2)cc1	23	13	69*	1	0	14	0	56*
Cc1nn(-c2ccccc2)c(C)c1C(=O)OC(C)C(=O)NC1CCCCC1 (centres undefined)	19	14	59*	19	0	-7	-1	21
CC(C)(C)c1ccc(C(=O)O/N=C(\N)c2ccccn2)cc1	88*	88*	95*	86*	0	90*	74*	101*
Cc1ccc(NC(=O)c2cnc(N3CCN(c4ccccn4)CC3)c3ccccc23)c(Br)c1	27	21	38*	18	0	37	-6	39*
FC(F)(F)c1ccc(-c2nc3ccccc3s2)cc1	-43	-5	8	-43	.	-66	.	.
O=C(O)c1cccc(CN2C(=O)SC(Nc3ccccc3)C2=O)c1 (centres undefined)	1	-9	1	-4	0	-15	.	.
Nc1cc(Nc2ccccc2)ccn1	-26	-17	19	14	0	-7	.	.
NC(=O)c1ccc(N2CCN(c3ccccc3O)CC2)c([N+](=O)[O-])c1	8	7	16	24	0	7	.	.
O=C(Nc1ccccc1)C1=C[C@@H](C2CCCCC2)C[C@@H](OCCCCO)O1	11	15	40*	30	0	9	-33	13
COc1cc(C(C)=O)ccc1OCC(=O)Nc1ccc(C)c(S(=O)(=O)N2CCCCCC2)c1	26	16	47*	20	0	4	-6	20
CC(C)Cn1c(N)c(C(=O)COC(=O)/C=C/c2ccccc2)c(=O)n(C)c1=O	3	17	45*	13	0	0	7	36
O=C1NCCN1CCN1CCC(c2cn(-c3ccc(F)cc3)c3ccc(Cl)cc23)CC1	.	.	43*	2	.	.	-2	8
O=C(OC(c1ccccc1)c1nccc2ccccc12)c1ccccc1 (centres undefined)	70*	76*	81*	61*	.	67*	53*	87*
Cc1cccc(C(=O)O/N=C(\N)c2ccccn2)c1	-44	-7	47*	48	0	-21	-173	-111
CN(C)/C=C/c1c([N+](=O)[O-])c2ccc(O)cc2n1-c1ccccc1	29	6	40*	23	0	6	-1	10
O=C(Nc1cccc(C(F)(F)F)c1)c1ccc2sc([C@H]3C[C@H](O)[C@@H](CO)O3)nc2c1	13	12	58*	-7	.	15	3	24
CC1Cc2ccccc2N1CC(=O)Nc1cccc(S(N)(=O)=O)c1 (centres undefined)	11	-2	5	6	0	11	.	.
COc1ccc(CNc2ncnc3sccc23)cc1OC	21	40	48*	6	0	-7	-1	23
COc1cccc(CN(C)C(=O)c2cccc(S(=O)(=O)N3CCN(c4ccc(F)cc4)CC3)c2)c1OC	17	6	59*	25	0	8	-2	39*
CCOc1ccc(-c2c[n+]3c(n2-c2ccccc2)CCCCC3)cc1	38	51	56*	28	0	24	6	44*
CCN(CC)S(=O)(=O)c1cccc(NC(=O)COC(=O)c2[nH]c(C)c(C(C)=O)c2C)c1	41	40	62*	21	.	45	2	60*
Cc1ccccc1CN1CCc2c(OCC(=O)N3CCCc4ccccc43)cccc2C1=O	2	21	7	9	0	7	.	.
O=C(NC(NNc1ccc([N+](=O)[O-])cc1)(C(F)(F)F)C(F)(F)F)c1ccccc1Cl	19	44	3	4	0	-17	.	.
SMILES	NCOA3 inh	NR5A2 inv ag	COUP-TFII inh	NCOA2 inhibitor	Efflux pump inh	SRC1 inh	Gal4-VP16 ctr	NR2F2 inh conf
CCCCNc1nc2c(c(=O)n(C)c(=O)n2C)n1CCC	9	-6	21	-2	0	2	.	.
O=C1NCCc2c1[nH]c1ccccc21	-10	15	5	13	0	3	.	.
O=S(=O)(c1cccs1)N1CN(Cc2cccs2)c2nc3ccccc3nc21	-66	-92	-2	-2	0	-42	.	.
CC(=O)c1ccc(N=Cc2c(O)n(-c3cc(Cl)ccc3N3CCOCC3)c(=O)c3ccccc23)cc1	-15	-1	16	-11	0	-13	.	.
C=CCn1c(SCC(=O)Nc2ccc(C(=O)OCC)cc2)nnc1-c1sc(N)nc1C	-11	15	19	4	0	2	.	.
N=c1ccn(Cc2ccc(F)cc2)cc1	3	-6	-3	12	0	1	.	.
Cc1nc(SCC(=O)Nc2nc3ccccc3s2)c(C#N)c(C)c1C	91*	88*	99*	85*	0	90*	91*	109*
C#Cc1ccc([C@@H]2C=C(C(=O)N3CCN(Cc4ccccc4)CC3)O[C@H](OCC)[C@H]2CCCO)cc1	-17	-26	-11	3	0	3	.	.
CNc1ccccc1C(C)(C)c1cc(-c2ccc(F)cc2)no1	26	17	45*	1	0	11	2	31
c1csc(CCNc2ncnc3sc4c(c23)CCC4)c1	29	46	67*	17	0	16	3	46*
O=C(Cn1c2ccccc2c2nc3n(c(=O)c21)CCS3)Nc1ccccc1C(F)(F)F	14	14	13	2	0	-26	.	.
COc1ccccc1C(=O)Nc1nc2ccc(S(C)(=O)=O)cc2s1	-16	-8	-20	-32	0	-15	.	.
COc1ccc(-n2nc(C(=O)c3cccs3)cc(-c3nc4ccccc4[nH]3)c2=N)cc1	-5	-8	-12	-15	0	-1	.	.
COCCn1c(C)cc(C(=O)CSc2nc3ccccc3s2)c1C	29	2	50*	9	0	25	-57	31
O=C(Nc1ccc(Oc2ccccc2)cc1)c1ccc2sc([C@H]3C[C@H](O)[C@@H](CO)O3)nc2c1	5	38	74*	28	.	32	-22	46*
COc1cc(CCCN2C(=S)NC[C@@H]2CCCCN)cc(OC)c1OC	6	17	2	-8	0	-20	.	.
